Consider 93 compounds from PubChem BioAssay AID463173 (ICCB-Longwood Screening Facility, Harvard Medical School, 2010).

The campaign covered roughly 52,000 compounds. About 1,700 (3.3%) were called active. The sample holds actives, similar compounds and a random draw of the others, so the mix is not that of the screen. Rule as the data show it: active = survival mostly below about 52% (no sharp cut-off); inactive = mostly above about 56%.

The subject of this experiment is Wild type. In words: S. aureus survival, RN4220 and DeltatarO strains – OD600, teichoic acid synthesis inhibitors, primary screen (AID 463173). The settings on record: S. aureus RN4220 wild type/DeltatarO growth, OD600, 18 h, hits give low values, screened at 18.75 µg/mL (by protocol).
On to `CCCCOc1ccc(CNC(=O)c2cc3n(n2)CCCN(Cc2ccc(C)cc2)C3=O)cc1`, for which the survival is 63% (inactive). Take `COCCCNC(=O)c1cc2cc(S(=O)(=O)N3CCCCC3)ccc2n1C`: the survival was 73% (inactive).

As for `COc1ccc(N2CCN(CC(O)COc3ccccc3C(C)(C)C)CC2)cc1` (stereo not drawn), the survival is -3% (active). As for `Cc1nn(-c2ccc(F)cc2)c(-n2cccc2)c1C(=O)NCCc1ccc(Cl)cc1`, the survival is 54% (inactive). Take `Cc1ccc(Cl)cc1-n1c(SCC(=O)NCc2ccccc2)nc2n[nH]c(C)c2c1=N`: the survival was 72% (inactive). Turning to `COc1cc(-c2noc(CSc3nc(-c4ccccc4)cc(=O)[nH]3)n2)cc(OC)c1OC`, the survival is 59% (inactive). For `CCc1c(CN2CCN(c3ccc(F)cc3)CC2)csc1C`, the survival was 75% (inactive). Turning to `Cc1c(NC(=O)C(C)(C)Oc2ccc(Cl)cc2)cccc1-c1nc2ccccc2o1`, the survival was 1% (active). With `CCOc1ccccc1CNC(=O)c1ccc2c(c1)N(Cc1ccc(C)cc1)CCS2`, the survival was 79% (inactive). For the compound `Cc1ccccc1N(C)S(=O)(=O)c1nnc(NC(=O)c2ccccc2F)s1`, the survival is 33% (inactive).

As for `COc1ccc2c(c1)c1c(c(=O)n(-c3cccc(C)c3)c(=O)n1CC(=O)N1CCCC1)n2C`, the survival is 82% (inactive). On to `O=C(c1ccc(F)cc1)n1nc(-c2cccnc2)nc1NCc1ccccc1`, for which the survival is 81% (inactive).

On to `CCc1ccc(-c2nn(-c3ccc(OC)cc3)c3c2cnc2ccc(OC)cc23)cc1`, for which the survival was 9% (active). As for `Cn1c(=O)oc2cc(S(=O)(=O)CCC(=O)NCc3ccc(Cl)cc3)ccc21`, the survival was 74% (inactive). The value for `Cc1cccc(N2CCN(C(=O)c3cnc4c(C)cccn4c3=O)CC2C)c1` (stereo not drawn) was 0% (active). With `CCC(=O)N(CCC(c1ccccc1)c1ccc2c(c1)OCO2)Cc1ccc(OC(C)C)cc1` (stereo not drawn), the survival was 1% (active).

Turning to `Cc1ccccc1CN1C(=O)c2ccccc2Sc2ccc(C(=O)N3CCCC3)cc21`, the survival is 85% (inactive). In the case of `COc1ccc(C(=O)NNc2ncnc3c2cnn3-c2ccc(C)cc2C)cc1`, the survival was -3% (active). For the compound `Cc1ccc(-c2cc3ncc(C(=O)c4cc(Cl)c(C)cc4O)cn3n2)cc1`, the survival is 91% (inactive).

As for `Cc1ccc(NS(=O)(=O)c2ccc3nc(-c4ccccc4)[nH]c3c2)c(Br)c1`, the survival is 63% (inactive). The value for `COc1ccc(CNC(=O)CCCn2nc(C)c3c(C)n(-c4ccc(C)cc4)nc3c2=O)cc1OC` was 71% (inactive); that for `Cn1c(=O)sc2cc(NS(=O)(=O)c3ccc(C(C)(C)C)cc3)ccc21` was 73% (inactive); that for `Cc1cc(C)n(-c2nc3ccccc3nc2Nc2ccc(Cl)cc2Cl)n1` was 86% (inactive). Turning to `CCCCCn1c(-c2cccc(C)c2)nc2ccccc21`, the survival was 11% (active). For the compound `CCOC(=O)c1cnc2cc(C(F)(F)F)ccc2c1Nc1cc(C)ccc1OC`, the survival is 67% (inactive).

Turning to `COc1ccc(C(=O)NCC(c2ccco2)S(=O)(=O)c2ccccc2)cc1` (stereo not drawn), the survival was -6% (active). With `Cc1ccc(NS(=O)(=O)c2ccc3[nH]c4c(c3c2)CCCCC4)cc1`, the survival is 84% (inactive). With `S=c1nc[nH]c2c1[nH]c1ccccc12`, the survival was 98% (inactive). For the compound `N#Cc1nc(COc2cccc(Cl)c2)oc1NCCc1ccccc1`, the survival was 19% (inactive).

Regarding `Cc1cc(OCCCn2c(CCNC(=O)C3CCCCC3)nc3ccccc32)ccc1Cl`, the survival was 0% (active). Then `O=C(Cn1cnc2nc3c(cc2c1=O)CCCC3)N1CCN(c2cccc(C(F)(F)F)c2)CC1`, with 14% (active); and `Cc1ccc(Cl)cc1N1CCN(C(=O)CCS(=O)(=O)c2cc(Br)cc3c2N(C(=O)C2CC2)CC3)CC1`, with 80% (inactive). Turning to `COc1ccc(-c2noc(N3CCN(c4cccc(Cl)c4)CC3)n2)cc1OC`, the survival is 73% (inactive). Consider `CCN1CCOC(=O)C1CC(=O)Nc1ccc(Br)cc1` (stereo not drawn), for which the survival was 38% (inactive). Regarding `O=C(C1CCC(Cn2c(=O)c3sccc3n(Cc3ccccc3)c2=O)CC1)N1CCOCC1` (stereo not drawn), the survival was 95% (inactive). Then `COc1ccccc1C(=O)NC(=O)Nc1ccc(-n2nc(C(F)(F)F)cc2C(F)(F)F)cc1`, with 101% (inactive). As to `O=C(NCCc1ccc(Cl)cc1)C1COc2ccccc2C1` (stereo not drawn), the survival was 88% (inactive).

Turning to `c1ccc(C(c2ccccc2)N2CCN(Cc3nnnn3Cc3ccc4c(c3)OCO4)CC2)cc1`, the survival is 105% (inactive).

For `Cc1cccc(OCCCC(=O)Nc2sc3c(c2C(N)=O)CCC(C)C3)c1` (stereo not drawn), the survival is 88% (inactive).

With `CCCCN1CC(c2nc3ccccc3n2CCCCOc2ccc(C)cc2C)CC1=O` (stereo not drawn), the survival is -5% (active). As for `COc1cc(C)cc2oc(=O)c(CC(=O)NCCc3ccc(Cl)cc3)c(C)c12`, the survival was 118% (inactive).

In the case of `COc1cccc(NC(=O)CSc2ncc3c(n2)-c2ccc(Cl)cc2N(C)S3(=O)=O)c1`, the survival is 10% (active). Turning to `Fc1ccc(CNc2cc(-c3ccccc3)nc3nncn23)cc1`, the survival is 29% (inactive). In the case of `Cc1ccc(C(=O)CSc2nc3cc(C(=O)NC4CCCC4)ccc3c(=O)n2CC2CCCO2)cc1` (stereo not drawn), the survival is 75% (inactive).

On to `COC(=O)c1cc2sc(C)cc2n1Cc1ccccc1`, for which the survival is 83% (inactive). As to `CC1CCc2nc3ncn(Cc4ccccc4C#N)c(=O)c3cc2C1` (stereo not drawn), the survival is 71% (inactive). `Cc1cccc(-n2c(C)nc3cc(C(=O)NCCC4=CCCCC4)ccc32)c1`: the survival was 73% (inactive). Then `Cc1oc(-c2ccc(Cl)cc2)nc1CS(=O)CC(=O)N1CCN(c2cccc(C(F)(F)F)c2)CC1` (stereo not drawn), with 80% (inactive); and `Cc1cc(Nc2ccccc2Cl)n2nc(-c3ccco3)nc2n1`, with 78% (inactive).

For `Cc1c(Cl)cccc1-n1ncc(C(=O)NC2CCCC2)c1C1CCN(C(=O)OC(C)(C)C)CC1`, the survival is 66% (inactive). Consider `Cc1ccccc1CCNC(=O)c1cc2cc(S(=O)(=O)N3CCCCC3)ccc2n1C`, for which the survival is -3% (active). The value for `COC(=O)c1sc2cccc(F)c2c1S(=O)(=O)Nc1cc(C)c(Cl)cc1OC` was 85% (inactive).

As to `O=C1CC(c2nc3ccccc3n2CCC2CCCCC2)CN1c1ccccc1Cl` (stereo not drawn), the survival is 32% (active).

Take `O=c1oc2ccc(Br)cc2cc1-c1nc(-c2ccccc2)no1`: the survival was 66% (inactive). Then `CCN(Cc1ccccc1)C(c1cccnc1)c1nnnn1Cc1ccccc1` (stereo not drawn), with 106% (inactive); and `COc1ccc(NC(=O)Cc2ccc(NC(=O)N3CCCCc4ccccc43)cc2)c(OC)c1`, with 60% (inactive); and `Cc1ccc(C)c(N2CCN(CCCNC(=O)c3ccc4nc(N5CCCCC5)sc4c3)CC2)c1`, with 76% (inactive). On to `CCOc1ccc(C(=O)Nc2cc(-c3nc4ccccc4s3)ccc2OC)cc1`, for which the survival was 163% (inactive). Regarding `O=c1cc(-c2ccc(F)cc2)nc(SCc2nc(-c3ccccc3Cl)no2)[nH]1`, the survival was 121% (inactive). With `CC1=C(C(=O)Nc2cccc(C(F)(F)F)c2)C2(CCCCCC2)OC1=O`, the survival is 0% (active). Turning to `Cc1ccc(C)n1-c1c(C(=O)NCCC(C)C)sc2ncccc12`, the survival was 79% (inactive).

As for `COc1ccc(Nc2cc(C(=O)NCc3ccccc3)c3ccccc3n2)cc1OC`, the survival is 83% (inactive).

For `Cc1ccccc1-c1nc(CS(=O)CC(=O)NCCc2ccc(Cl)cc2)c(C)o1` (stereo not drawn), the survival is 128% (inactive).

As to `Cc1ccc(Cl)cc1N1CCN(C(=O)c2cc(S(=O)(=O)N3CCCC3)c[nH]2)CC1`, the survival is 77% (inactive). Regarding `CC(C)(C)c1ccc(S(=O)(=O)Nc2ccc(O)c(Sc3nc4ccccc4s3)c2)cc1`, the survival is 3% (active). In the case of `Cc1ccc(OCc2cc(=O)n3c4c(sc3n2)CCCC4)cc1C`, the survival is 80% (inactive). The value for `CSc1nnc(-c2cc3ccccc3cc2O)n1C` was 111% (inactive). For the compound `O=C(NCc1ccccc1)C(=O)NCC(c1ccco1)S(=O)(=O)c1cccs1` (stereo not drawn), the survival is 70% (inactive). For the compound `Cc1nn(-c2ccccc2)c2sc(C(=O)Nc3cccc(Cl)c3)cc12`, the survival was 5% (active). `CN(C)CCNC(=O)c1ccc2c(c1)N(Cc1c(F)cccc1Cl)C(=O)c1ccccc1S2`: the survival is 105% (inactive). Regarding `Cc1ccc(C2C=C(c3ccc(Cl)cc3)Nc3nc(NS(=O)(=O)c4ccccc4)nn32)cc1` (stereo not drawn), the survival is 75% (inactive).

Turning to `COc1ccc(CNC(=O)c2ccc(-c3nc(CSc4ccccc4)c(C)o3)cc2)cc1OC`, the survival is 77% (inactive). `COC(=O)c1ccc(Nc2nc(-c3ccccc3Cl)nc3ccccc23)cc1`: the survival is 36% (inactive). Then `CC(C)OC(=O)C1=C(N)OC2=C(C(=O)CCC2)C1c1ccccc1F` (stereo not drawn), with 114% (inactive); and `CCOc1ccc(NC(=O)CN2CCN(CC(=O)Nc3ccccc3OCC)CC2)cc1`, with 81% (inactive). Then `O=C(Nc1ccccc1)NC1(C(=O)Nc2ccc(-n3cnnn3)cc2)CCCCC1`, with 123% (inactive).

As for `COc1ccccc1NC(=O)C(Cc1ccccc1)NS(=O)(=O)c1ccc2c(c1)CCN2C(C)=O` (stereo not drawn), the survival is 80% (inactive). Then `Cc1ccc(-c2ccc(=O)n(CC(=O)NCCc3ccc(Cl)cc3)n2)cc1`, with 73% (inactive); and `COc1ccc(CNC(=O)c2ccc(CS(=O)Cc3ccccc3Cl)o2)cc1` (stereo not drawn), with 95% (inactive); and `CCCCCn1c(NCc2ccc(OC)cc2)nc2ccccc21`, with -2% (active). Take `Cc1nn(CCC(=O)NCc2ccc(Cl)cc2)c(=O)c2nn(-c3ccccc3)c(C)c12`: the survival is -3% (active).

For `Cc1cccn2c(=O)cc(COc3cccc(NC(=O)c4ccccc4F)c3)nc12`, the survival is -6% (active). On to `Cc1ccc(CNC(=O)c2c(Nc3ccccc3C)sc(C(=O)c3ccc(F)cc3)c2N)cc1`, for which the survival is -3% (active). On to `CCOC(=O)Cc1ccc(NC(=O)N(C(C)C)C2CCN(C(C)=O)CC2)cc1`, for which the survival was 85% (inactive). `COc1ccc(-c2nc(SCC(=O)Nc3ccc4c(c3)OCO4)c(-c3ccc(F)cc3)[nH]2)cc1OC`: the survival is 65% (inactive). On to `Cc1ccc(-c2nc3ccccc3[nH]2)cc1NC(=O)COc1ccc(Cl)cc1Cl`, for which the survival is 45% (inactive). The value for `O=C1N(Cc2ccccc2Cl)c2ccccc2C1(O)c1c[nH]c2ccccc12` (stereo not drawn) was 84% (inactive); that for `Oc1ccc(NCc2ccccc2OCc2ccc(Cl)cc2)cc1` was 72% (inactive); that for `Cc1ccc(C(=O)/C=C/c2cn(CC(O)CN3CCc4ccccc43)c3ccccc23)cc1` (stereo not drawn) was 76% (inactive).

For the compound `COc1cccc(C(=O)N(Cc2ccco2)c2ccccn2)c1`, the survival was 103% (inactive).

Regarding `CC(C)c1ccccc1NC(=O)CC(C)(C)C`, the survival is 121% (inactive).

Turning to `CCC(=O)N1CCc2cc(Br)cc(S(=O)(=O)N3CCC(C(=O)Nc4cccc(C)c4)CC3)c21`, the survival was 94% (inactive).

Consider `Cc1nc(-c2ccccc2)sc1-c1ccc(SCC(=O)Nc2ccccc2)nn1`, for which the survival was 41% (inactive).
